# Measured values from PMC5540273 (PLoS ONE, 2017).
# Tests used:
# Details in all cases: concentration: 1 μM, replicates: in singlicate; n = 1
# [1] = tested on: T1, PKAC-alpha
# T1 construct: gene PRKACA
# [2] = tested on: T2, PKAC-beta
# T2 construct: gene PRKACB
# [3] = tested on: PKMYT1
# [4] = tested on: PKN1
# [5] = tested on: PKN2
# [6] = tested on: PLK1
# [7] = tested on: PLK2
# [8] = tested on: PLK3
# [9] = tested on: PLK4
# [10] = tested on: PRKCD
# 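Note: KINOMEscan kinase panel screen.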
Compound,%Inh [1],%Inh [2],%Inh [3],%Inh [4],%Inh [5],%Inh [6],%Inh [7],%Inh [8],%Inh [9],%Inh [10]
FC(F)(F)c1ccc(-c2ncn(CCCN3CCOCC3)c2-c2ccncc2)cc1 [SB-217780],0%,10%,0%,43%,48%,5%,0%,0%,3%,87%
Nc1nc(-c2ccccc2F)c(-c2ccnc3ccccc23)s1 [GW560459],0%,3%,0%,3%,0%,2%,0%,0%,0%,0%
COc1cc(Nc2nccc(N3CCC(NC(=O)C4COc5ccccc5O4)C3)n2)cc(OC)c1OC (centres unmarked) [GSK1379761],4%,0%,5%,0%,7%,13%,0%,0%,9%,18%
COc1ccc(-c2coc3ccc(-c4nnc(SCc5cccc(C#N)c5)o4)cc23)cc1,11%,0%,0%,32%,0%,0%,11%,12%,18%,12%
Nc1n[nH]c2ncc(-c3ccccc3)cc12 [SB-517081],0%,0%,2%,0%,0%,0%,11%,0%,15%,0%
Cc1ccc(Oc2ccc(Nc3ncnc4cc[nH]c34)cc2C)cn1,19%,0%,8%,50%,0%,50%,12%,11%,20%,5%
COc1cc(Nc2nccc(N3CCC(NC(=O)C(C)c4ccc(Cl)cc4)C3)n2)cc(OC)c1OC (centres unmarked) [GSK1379757],0%,0%,0%,19%,0%,0%,0%,0%,0%,0%
CCCNC(=O)Nc1ccc(Oc2ncnc3ccn(C)c23)cc1,0%,0%,0%,0%,0%,0%,28%,15%,18%,33%
O=C(NCCNc1ccnc(Nc2ccc(F)cc2)n1)Nc1ccc2c(c1)OCO2 [GSK1379882],0%,0%,0%,23%,0%,4%,0%,0%,4%,0%
Cc1cc(Nc2nc(-c3cccc(C)n3)nc3ccccc23)ccn1 [GW872411],0%,0%,24%,0%,0%,0%,0%,1%,0%,8%
CCC(=O)c1c(-c2ccccc2)c2cc(Cl)ccc2c(=O)n1Cc1cc(S(C)(=O)=O)n(CCC(C)(C)O)n1,0%,0%,0%,0%,0%,0%,0%,8%,24%,0%
CN(C)c1cc(-c2ccc3c(N)n[nH]c3c2)nc(N)n1 [GSK2219329],32%,0%,0%,0%,0%,0%,0%,0%,0%,0%
CCC(=O)c1c(-c2ccccc2)c2cc(Cl)ccc2c(=O)n1Cc1ccc(C(=O)O)cc1,0%,0%,1%,0%,0%,0%,7%,0%,0%,0%
Cl.c1ccc(Cn2cnc3cc(Nc4ncnc5ccccc45)ccc32)cc1 [GW272142],0%,0%,0%,0%,0%,0%,0%,0%,0%,0%
Cc1ccccc1COc1cc(-n2cnc3cc(Cl)ccc32)sc1C(N)=O [GW813349],0%,21%,0%,7%,0%,97%,92.4%,92.8%,2%,12%
CCS(=O)(=O)c1ccc(OC)c(Nc2ncc(-c3ccc(F)cc3)o2)c1.Cl [GW591947],0%,14%,7%,0%,15%,0%,0%,0%,0%,2%
COc1cc2nccc(Nc3cccc(Oc4ccccc4)c3)c2cc1OC.Cl [GW284543],0%,10%,0%,0%,0%,0%,0%,0%,0%,5%
